Measurements taken from PubChem BioAssay AID1259336 (Sattelle Laboratory, UCL Respiratory, Division of Medicine, …, 2017).

assay: anthelmintic activity against nematode growth – whole organism, log2 fold change (AID 1259336);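 note: growth scored by imaging after five days at 20 °C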; conditions: C. elegans growth, anthelmintic screen; active compounds read low; in the data active = log2 fold change growth below about -1.8; inactive = the rest

log2 fold change growth, inactive:
CC(=O)NC[C@H]1CN(c2ccc(-c3ccc(CNCc4cn[nH]n4)cc3)c(F)c2)C(=O)O1 0.387
O=[N+]([O-])c1cn2c(n1)OC[C@@H](OCc1ccc(OC(F)(F)F)cc1)C2 -0.142
O=C([C@@H](c1ccc(Cl)cc1)c1cccnc1)N1CCN(c2ccc(C(F)(F)F)cc2)CC1 -0.994
CCCCN(CCCC)c1c(C#N)cc(S(=O)(=O)Nc2ccccc2)cc1C#N -0.631
Cc1ccc2nc(C)c(-c3ccn(Cc4ccccc4)n3)n2c1 0.192
COc1cc(C2=NCCN2)ccc1-n1cc(-c2cccc(C3=NCCN3)c2)nn1 -0.901
COc1cccc2c(C)nc(N=C(N)N)nc12 0.0276
Cc1ccc2oc(-c3cc(NC(=O)Cc4ccccc4)ccc3Cl)nc2c1 0.272
CCOC(=O)c1cc(-c2csc(Nc3c(C)cc(C)cc3C)n2)on1 -0.726
CNc1nnc(Sc2cnn(-c3ccccc3)c(=O)c2Cl)s1 -0.948
Cc1ccc(-c2nc(CN(Cc3ccccn3)C(C)C)cs2)o1 0.617
COc1cncc(-c2cncc(N3CCN(c4ccncc4)CC3)n2)c1 -0.191
c1ccc(-c2[nH]c3ccccc3c2[C@@H](c2ccccn2)N2CCCC2)cc1 -0.0251
CC(C)(C)n1nc(-c2ccccc2)c2c(N)ncnc21 -0.162
Nc1ncc(-c2cn[nH]c2)cc1-c1nc2ncc(Cl)cc2[nH]1 -0.454
COc1cccc(-n2nnnc2S(C)(=O)=O)c1 0.157
COc1ccccc1[C@H](C)NCC(=O)Nc1cc(C(F)(F)F)ccc1Cl 0.142
COc1ccc(-c2cc(NC(=O)c3ccc(F)cc3Cl)ccc2OC)cc1 0.039
C[C@@H]1[C@H](O)[C@@H](C)C=CC=CC=CC=CC=CC=CC=C[C@H](O[C@@H]2O[C@H](C)[C@@H](O)[C@H](N)[C@@H]2O)C[C@@H]2O[C@](O)(C[C@@H](O)C[C@@H](O)[C@H](O)CC[C@H](O)C[C@@H](O)CC(=O)O[C@H]1C)C[C@H](O)[C@H]2C(=O)O 0.0153
CN1CCN(c2nccc3[nH]c(-c4ccc(F)c(F)c4)nc23)CC1 -0.373
CC(=O)Nc1ccc(NC(=O)c2cc(-c3cc(Cl)ccc3O)n[nH]2)cc1 0.254
C[C@H]1CS(=O)(=O)CCN1/N=C/c1ccc([N+](=O)[O-])o1 0.236
COc1ccc(-c2cncc3ccc(C(=O)NCCCn4ccnc4)nc23)cc1 0.283
C[C@H](C(N)=O)N1CCCC[C@H]1c1ccc(OCc2cccc(F)c2)cc1 -0.0659
Cc1cc(OCC(=O)NCc2ccccc2)c2cc(Br)ccc2n1 0.232
COc1ccccc1CNC(=O)c1cc(C2CC2)nc2c1cnn2C(C)C -0.297
O=C(Cn1ccnc1[N+](=O)[O-])NCc1ccccc1 0.415
CN1CCCC1CCO[C@](C)(c1ccccc1)c1ccc(Cl)cc1 (stereo partly drawn) 0.213
CNC1C(OC2C(OC3C(O)C(O)C(N=C(N)N)C(O)C3N=C(N)N)OC(C)C2(O)C=O)OC(CO)C(O)C1O (stereo not drawn) -0.00587
Cc1cc(C)n(-c2ccc(NC(=O)C3CCN(Cc4cnc(C)s4)CC3)cc2)n1 0.442
COc1ccc(CN2CCOc3ccc([C@@](C)(O)CN(C)C)cc3C2)cc1C 0.162
Cc1cc(C(=O)Nc2cnn(Cc3ccc(Cl)cc3Cl)c2)no1 0.545
Cc1nnc(NCc2cccc(Cl)c2)c2ccccc12 0.138
CCOc1ccc(-c2nc(CNCCc3ccc(F)cc3)cs2)cc1 0.153
CO[C@H]1/C=C/O[C@@]2(C)Oc3c(C)c(O)c4c(O)c(c(/C=N/N5CCN(C)CC5)c(O)c4c3C2=O)NC(=O)/C(C)=C\C=C[C@H](C)[C@H](O)[C@@H](C)[C@@H](O)[C@@H](C)[C@H](OC(C)=O)[C@@H]1C 0.729
CCN(CC)S(=O)(=O)c1ccc(Cl)c(C(=O)Nc2ccc3nc(C)sc3c2)c1 -1.22
COc1cccc(CC(=O)N2CCC(n3c(C)nc4ccc(F)cc43)CC2)c1 0.116
COC(=O)c1ccc(F)cc1NS(=O)(=O)c1cccc(-c2cnn(Cc3ccccc3)c2)c1 -0.413
